# In the supplement of paper PMC11732987, “Enantioselective OTUD7B fragment discovery through chemoproteomics screening and high-throughput optimisation” (Communications Chemistry, 2025):
# Values without a mark were called inactive.
# Tests used:
# Assay in all cases: log2 ratio of Biotin-Ahx-Ub-VS probe labelling (fragment/DMSO); higher = less target engagement (more negative = stronger competition), active = hit call of the paper (q ≤ 0.05, log2 ratio ≤ -1)
# Conditions in all cases: compound concentration: 200 uM; treatment time: 3 h
# [1] = molecular target: T1, OTUD6B (UniProt Q8N6M0)
# T1 sequence (whole entry): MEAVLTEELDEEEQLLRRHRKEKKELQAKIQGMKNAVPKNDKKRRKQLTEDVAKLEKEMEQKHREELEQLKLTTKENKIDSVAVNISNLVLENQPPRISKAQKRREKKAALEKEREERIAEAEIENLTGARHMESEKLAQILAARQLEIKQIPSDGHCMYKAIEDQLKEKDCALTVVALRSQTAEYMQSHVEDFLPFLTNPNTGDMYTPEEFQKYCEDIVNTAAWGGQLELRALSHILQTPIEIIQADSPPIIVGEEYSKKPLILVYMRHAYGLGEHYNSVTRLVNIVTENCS
# Method in brief: (§1)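 The table lists average log2 ratios of fragment over vehicle, from an unpaired t-test on global-median-normalised Spectronaut label-free quantities. Proteins with ≥2 unique peptides were used. Samples were HEK293T lysate (495 µg) treated in triplicate with fragment at 200 µM or vehicle for 3 h, then with Biotin-Ahx-Ub-VS (0.5 µM final) for 1 h, with labelled DUBs NeutrAvidin-enriched and run by diaPASEF LC-MS/MS.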
# [2] = molecular target: T2, OTUD7B (UniProt Q6GQQ9)
# T2 sequence (whole entry): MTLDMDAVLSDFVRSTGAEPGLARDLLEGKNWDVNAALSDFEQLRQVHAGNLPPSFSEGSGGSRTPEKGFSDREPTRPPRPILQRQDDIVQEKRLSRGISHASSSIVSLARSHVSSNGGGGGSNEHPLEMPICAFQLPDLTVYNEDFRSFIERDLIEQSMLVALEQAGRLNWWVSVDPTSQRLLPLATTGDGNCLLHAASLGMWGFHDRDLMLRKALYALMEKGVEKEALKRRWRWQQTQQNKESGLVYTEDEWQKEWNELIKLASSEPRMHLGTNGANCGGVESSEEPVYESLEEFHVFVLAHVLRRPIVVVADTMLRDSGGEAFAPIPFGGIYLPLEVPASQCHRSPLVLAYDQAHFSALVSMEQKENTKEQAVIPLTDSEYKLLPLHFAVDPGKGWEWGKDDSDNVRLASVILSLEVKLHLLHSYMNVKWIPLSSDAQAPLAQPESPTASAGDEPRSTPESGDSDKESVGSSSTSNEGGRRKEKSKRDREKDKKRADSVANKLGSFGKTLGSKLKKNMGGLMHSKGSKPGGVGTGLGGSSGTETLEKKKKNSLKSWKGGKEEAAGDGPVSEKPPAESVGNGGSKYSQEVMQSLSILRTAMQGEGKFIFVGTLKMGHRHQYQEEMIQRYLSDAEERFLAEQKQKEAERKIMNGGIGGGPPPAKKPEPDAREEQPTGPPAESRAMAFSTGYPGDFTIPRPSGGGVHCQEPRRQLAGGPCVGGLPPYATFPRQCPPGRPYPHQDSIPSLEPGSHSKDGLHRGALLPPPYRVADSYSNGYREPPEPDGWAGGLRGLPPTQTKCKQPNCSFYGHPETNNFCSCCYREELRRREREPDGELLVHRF
# Method in brief: as §1
# [3] = molecular target: PRPF8 (UniProt Q6P2Q9)
# Method in brief: as §1
# [4] = molecular target: T3, PSMD7 (UniProt P51665)
# T3 sequence (whole entry): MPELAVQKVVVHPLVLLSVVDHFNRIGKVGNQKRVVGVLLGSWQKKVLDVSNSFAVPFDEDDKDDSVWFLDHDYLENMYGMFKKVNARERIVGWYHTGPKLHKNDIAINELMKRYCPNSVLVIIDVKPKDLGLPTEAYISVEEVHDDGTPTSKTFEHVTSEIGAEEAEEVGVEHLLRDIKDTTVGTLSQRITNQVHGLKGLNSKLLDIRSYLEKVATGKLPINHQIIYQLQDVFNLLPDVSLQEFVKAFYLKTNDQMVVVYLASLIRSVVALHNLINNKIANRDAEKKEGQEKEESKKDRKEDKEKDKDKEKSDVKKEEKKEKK
# Method in brief: as §1
# [5] = molecular target: UCHL1 (UniProt P09936)
# UCHL1, sequence (P09936 whole entry, looked up): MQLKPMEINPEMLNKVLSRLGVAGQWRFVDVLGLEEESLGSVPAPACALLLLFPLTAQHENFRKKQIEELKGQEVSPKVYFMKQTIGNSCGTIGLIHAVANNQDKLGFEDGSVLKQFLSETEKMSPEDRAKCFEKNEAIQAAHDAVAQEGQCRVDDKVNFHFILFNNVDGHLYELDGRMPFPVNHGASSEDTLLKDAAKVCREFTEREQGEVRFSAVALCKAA
# Method in brief: as §1
# [6] = molecular target: T4, UCHL3 (UniProt P15374)
# T4 sequence (whole entry): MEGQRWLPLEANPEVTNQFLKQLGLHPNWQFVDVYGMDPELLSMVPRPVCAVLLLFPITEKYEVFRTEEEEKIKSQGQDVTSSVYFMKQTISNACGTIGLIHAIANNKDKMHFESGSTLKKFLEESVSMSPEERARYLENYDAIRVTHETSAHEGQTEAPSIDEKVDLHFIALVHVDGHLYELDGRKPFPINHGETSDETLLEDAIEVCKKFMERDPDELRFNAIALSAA
# Method in brief: as §1
# [7] = molecular target: T5, UCHL5 (UniProt Q9Y5K5)
# T5 sequence (whole entry): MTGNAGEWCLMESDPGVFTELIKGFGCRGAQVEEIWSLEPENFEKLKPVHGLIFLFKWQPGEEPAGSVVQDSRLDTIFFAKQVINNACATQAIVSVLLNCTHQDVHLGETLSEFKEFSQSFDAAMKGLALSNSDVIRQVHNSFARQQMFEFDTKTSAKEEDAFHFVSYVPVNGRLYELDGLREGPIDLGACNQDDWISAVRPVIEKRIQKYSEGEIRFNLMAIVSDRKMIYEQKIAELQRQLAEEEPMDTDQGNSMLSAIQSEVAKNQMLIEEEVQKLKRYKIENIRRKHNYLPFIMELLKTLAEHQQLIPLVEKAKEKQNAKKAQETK
# Method in brief: as §1
# [8] = molecular target: USP10 (UniProt Q14694)
# USP10, sequence (Q14694 whole entry): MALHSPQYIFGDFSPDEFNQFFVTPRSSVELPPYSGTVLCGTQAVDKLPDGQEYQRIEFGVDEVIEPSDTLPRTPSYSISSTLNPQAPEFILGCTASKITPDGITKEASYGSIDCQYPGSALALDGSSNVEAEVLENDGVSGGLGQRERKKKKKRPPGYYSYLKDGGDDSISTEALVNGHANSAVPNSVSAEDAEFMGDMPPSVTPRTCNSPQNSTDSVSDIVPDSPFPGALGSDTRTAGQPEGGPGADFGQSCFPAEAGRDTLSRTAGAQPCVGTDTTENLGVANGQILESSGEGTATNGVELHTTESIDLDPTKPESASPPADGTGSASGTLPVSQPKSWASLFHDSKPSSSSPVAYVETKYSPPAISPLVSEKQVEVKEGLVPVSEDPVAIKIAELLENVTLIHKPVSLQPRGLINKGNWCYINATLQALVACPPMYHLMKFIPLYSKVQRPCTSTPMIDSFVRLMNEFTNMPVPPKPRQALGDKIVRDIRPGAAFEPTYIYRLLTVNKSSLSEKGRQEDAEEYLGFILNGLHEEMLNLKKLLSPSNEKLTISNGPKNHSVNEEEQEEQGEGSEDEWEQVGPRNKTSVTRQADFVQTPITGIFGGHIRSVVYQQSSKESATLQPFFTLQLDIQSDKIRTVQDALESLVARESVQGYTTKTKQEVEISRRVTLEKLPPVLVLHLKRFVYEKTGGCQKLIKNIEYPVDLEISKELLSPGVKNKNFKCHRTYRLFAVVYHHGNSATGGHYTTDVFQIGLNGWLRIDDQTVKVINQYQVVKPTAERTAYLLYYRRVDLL
# Method in brief: as §1
# [9] = molecular target: T6, USP15 (UniProt Q9Y4E8)
# T6 sequence (whole entry): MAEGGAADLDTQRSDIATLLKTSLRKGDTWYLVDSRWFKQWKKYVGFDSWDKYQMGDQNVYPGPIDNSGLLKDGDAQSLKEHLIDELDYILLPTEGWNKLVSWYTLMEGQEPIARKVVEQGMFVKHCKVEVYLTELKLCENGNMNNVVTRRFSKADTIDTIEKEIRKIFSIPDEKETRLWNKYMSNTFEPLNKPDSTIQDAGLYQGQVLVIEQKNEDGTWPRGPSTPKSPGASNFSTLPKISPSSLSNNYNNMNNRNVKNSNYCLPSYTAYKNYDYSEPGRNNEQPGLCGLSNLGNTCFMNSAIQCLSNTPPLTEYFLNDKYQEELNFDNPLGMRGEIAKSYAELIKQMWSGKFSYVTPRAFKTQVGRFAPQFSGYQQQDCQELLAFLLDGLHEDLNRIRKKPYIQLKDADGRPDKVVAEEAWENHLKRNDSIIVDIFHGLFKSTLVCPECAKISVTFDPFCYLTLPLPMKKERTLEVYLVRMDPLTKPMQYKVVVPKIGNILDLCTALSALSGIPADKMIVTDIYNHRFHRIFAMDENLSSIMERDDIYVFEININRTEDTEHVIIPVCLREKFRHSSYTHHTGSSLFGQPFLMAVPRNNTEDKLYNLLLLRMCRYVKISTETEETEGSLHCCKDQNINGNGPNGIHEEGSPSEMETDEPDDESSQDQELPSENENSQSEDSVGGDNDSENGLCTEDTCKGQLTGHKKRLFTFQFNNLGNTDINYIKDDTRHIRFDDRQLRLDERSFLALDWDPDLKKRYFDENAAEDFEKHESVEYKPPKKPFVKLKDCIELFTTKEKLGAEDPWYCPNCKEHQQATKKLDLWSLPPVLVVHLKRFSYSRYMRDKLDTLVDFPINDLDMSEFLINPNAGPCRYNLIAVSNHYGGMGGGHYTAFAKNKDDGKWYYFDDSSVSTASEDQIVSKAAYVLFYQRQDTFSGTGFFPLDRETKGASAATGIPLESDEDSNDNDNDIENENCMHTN
# Method in brief: as §1
# [10] = molecular target: USP16 (UniProt Q9Y5T5)
# USP16, sequence (Q9Y5T5 whole entry, looked up): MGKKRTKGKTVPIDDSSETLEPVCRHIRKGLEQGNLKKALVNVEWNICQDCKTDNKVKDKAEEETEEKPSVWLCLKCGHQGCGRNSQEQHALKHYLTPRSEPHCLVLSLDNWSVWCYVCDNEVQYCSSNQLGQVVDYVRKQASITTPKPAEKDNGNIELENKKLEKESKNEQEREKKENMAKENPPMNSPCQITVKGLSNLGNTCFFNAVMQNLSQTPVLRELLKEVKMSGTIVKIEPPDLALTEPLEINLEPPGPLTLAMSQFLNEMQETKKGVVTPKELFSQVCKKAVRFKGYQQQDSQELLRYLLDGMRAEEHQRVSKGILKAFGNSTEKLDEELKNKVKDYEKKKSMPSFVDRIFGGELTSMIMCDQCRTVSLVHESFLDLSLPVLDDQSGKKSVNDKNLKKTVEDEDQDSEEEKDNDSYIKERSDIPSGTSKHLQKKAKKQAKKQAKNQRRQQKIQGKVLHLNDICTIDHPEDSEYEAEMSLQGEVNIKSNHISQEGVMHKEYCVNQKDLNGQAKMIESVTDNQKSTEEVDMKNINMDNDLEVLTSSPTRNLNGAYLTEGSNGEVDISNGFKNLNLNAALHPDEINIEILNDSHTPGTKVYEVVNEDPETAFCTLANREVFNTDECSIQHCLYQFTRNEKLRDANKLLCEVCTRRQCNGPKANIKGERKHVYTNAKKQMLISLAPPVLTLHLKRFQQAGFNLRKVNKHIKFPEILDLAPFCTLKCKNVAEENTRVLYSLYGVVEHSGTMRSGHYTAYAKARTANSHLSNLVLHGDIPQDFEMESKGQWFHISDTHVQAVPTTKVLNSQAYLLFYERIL
# Method in brief: as §1
smiles,measurement,setting,value
Cc1cccc(NC(=O)CCl)c1C,log2 ratio of Biotin-Ahx-Ub-VS probe labelling,[1],-0.273
same,log2 ratio of Biotin-Ahx-Ub-VS probe labelling,[2],-0.61
same,log2 ratio of Biotin-Ahx-Ub-VS probe labelling,[3],0.0787
same,log2 ratio of Biotin-Ahx-Ub-VS probe labelling,[4],-0.631
same,log2 ratio of Biotin-Ahx-Ub-VS probe labelling,[5],-0.766
same,log2 ratio of Biotin-Ahx-Ub-VS probe labelling,[6],-1.39 (active)
same,log2 ratio of Biotin-Ahx-Ub-VS probe labelling,[7],-0.0693
same,log2 ratio of Biotin-Ahx-Ub-VS probe labelling,[8],-0.292
same,log2 ratio of Biotin-Ahx-Ub-VS probe labelling,[9],-0.43
same,log2 ratio of Biotin-Ahx-Ub-VS probe labelling,[10],-0.691
